Results from PubChem BioAssay.
Calls of active or inactive are those of the source.

What was measured:
[1] = E. coli DRC41 culture turbidity changes, primary screen, E. coli filamentation inducer project, strain DRC41, OD650, 48 h (AID 1152);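 also: E. coli MC1000 strain DRC41 lacking acrAB efflux pump and sulA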; details: E. coli DRC41 (acrAB sulA), higher = more signal, called active from +8 up or from −8 down
[2] = small-molecule binders of probe aLefty1, primary screen, biochemical, small-molecule microarray, 635/667 nm fluorescence (AID 1153); details: higher = more signal;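 also: score merges spot fluorescence with signal-to-noise ratio from the scanned slide images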
[3] = PSAC antagonists in infected red cells, primary screen, cell-based, P. falciparum Indochina, OD700, 1 h (AID 1154); details: P. falciparum Indochina infected RBC osmotic lysis, higher = more signal, called active from +8 up or from −8 down
[4] = PSAC antagonists in infected red cells, primary screen, cell-based, P. falciparum Indochina, OD700, 2 h (AID 1155);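 also: lysis reports solute entry through the parasite surface anion channel PSAC; channel blockers reduce lysis of infected cells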; details: P. falciparum Indochina infected erythrocytes, osmotic lysis OD700; higher = more signal, called active from +8 up or from −8 down
[5] = osmotic lysis modulators in infected erythrocytes, primary screen, PSAC antagonist project, cell-based, P. falciparum Indochina, OD700, 3 h (AID 1156); details: higher = more signal, called active from +8 up or from −8 down
[6] = PSAC antagonists in infected red cells, primary screen, cell-based, P. falciparum Indochina, OD700, 18 h (AID 1157); details: P. falciparum Indochina infected erythrocytes, osmotic lysis OD700, 18 h; higher = more signal, called active from +8 up or from −8 down
[7] = modulators of S6 phosphorylation in cells, primary screen, cell-based, A549, cytoblot, luminescence, serum-stimulated (AID 1158); details: A549 phospho-S6 cytoblot, 5 h, higher = more signal;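 also: serum-stimulated A549 lung adenocarcinoma cells; signal is phosphorylated S6 detected by cytoblot immunostaining with HRP secondary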
[8] = target: NADPH oxidase 2 (Homo sapiens) (UniProt P04839); test: NOX2-dependent H2O2 signal modulators, primary screen, NOX inhibitor project, cell-based, HEK293-NOX2, PMA-stimulated, Amplex Red fluorescence (AID 1159); details: 45 min, higher = more signal, called active from +8 up or from −8 down; also: test concentration not given here
Chain of NADPH oxidase 2 (Homo sapiens) (P04839 whole entry, looked up): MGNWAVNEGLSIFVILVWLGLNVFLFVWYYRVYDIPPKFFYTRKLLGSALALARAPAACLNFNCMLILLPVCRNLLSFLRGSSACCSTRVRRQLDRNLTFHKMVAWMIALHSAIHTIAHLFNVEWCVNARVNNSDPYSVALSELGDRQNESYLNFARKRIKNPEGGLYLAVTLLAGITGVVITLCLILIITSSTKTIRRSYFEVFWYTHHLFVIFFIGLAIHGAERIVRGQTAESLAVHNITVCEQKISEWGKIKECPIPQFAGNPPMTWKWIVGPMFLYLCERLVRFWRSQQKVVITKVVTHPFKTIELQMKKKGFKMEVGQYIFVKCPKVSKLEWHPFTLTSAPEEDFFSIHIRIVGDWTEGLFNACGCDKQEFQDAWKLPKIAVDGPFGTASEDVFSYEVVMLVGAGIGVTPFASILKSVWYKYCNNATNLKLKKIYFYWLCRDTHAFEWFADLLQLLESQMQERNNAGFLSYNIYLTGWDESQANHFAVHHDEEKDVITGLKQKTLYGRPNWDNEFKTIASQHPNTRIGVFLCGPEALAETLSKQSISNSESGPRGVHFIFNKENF

[9] = target: NADPH oxidase 4 (Homo sapiens) (UniProt Q9NPH5); test: NOX4-dependent H2O2 signal modulators, primary screen, NOX inhibitor project, cell-based, HEK293-NOX4, tetracycline-induced, Amplex Red fluorescence (AID 1160); details: 45 min, higher = more signal, called active from +8 up or from −8 down
Chain of NADPH oxidase 4 (Homo sapiens) (Q9NPH5 whole entry, looked up): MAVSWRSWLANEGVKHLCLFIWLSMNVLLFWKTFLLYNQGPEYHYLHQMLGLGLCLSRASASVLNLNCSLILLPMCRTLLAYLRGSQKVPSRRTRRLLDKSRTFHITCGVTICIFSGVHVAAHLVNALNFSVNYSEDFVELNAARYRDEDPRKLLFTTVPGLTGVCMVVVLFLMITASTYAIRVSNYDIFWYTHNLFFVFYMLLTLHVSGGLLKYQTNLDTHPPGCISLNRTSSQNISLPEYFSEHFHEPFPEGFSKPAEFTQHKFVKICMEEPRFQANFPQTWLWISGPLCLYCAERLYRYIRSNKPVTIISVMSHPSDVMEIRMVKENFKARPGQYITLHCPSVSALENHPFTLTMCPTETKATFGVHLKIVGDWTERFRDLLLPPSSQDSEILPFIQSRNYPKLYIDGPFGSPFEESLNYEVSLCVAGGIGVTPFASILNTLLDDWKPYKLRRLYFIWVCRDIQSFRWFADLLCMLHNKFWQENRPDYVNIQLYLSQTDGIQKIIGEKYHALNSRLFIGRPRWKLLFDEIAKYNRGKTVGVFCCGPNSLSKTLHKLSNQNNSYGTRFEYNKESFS

[10] = target: NADPH oxidase 5 (Homo sapiens) (UniProt Q96PH1); test: NOX5-dependent H2O2 signal modulators, primary screen, NOX inhibitor project, cell-based, HEK293-NOX5, Amplex Red fluorescence (AID 1161); details: HEK293-NOX5, ionomycin, 45 min, higher = more signal
Chain of NADPH oxidase 5 (Homo sapiens) (Q96PH1 whole entry, looked up): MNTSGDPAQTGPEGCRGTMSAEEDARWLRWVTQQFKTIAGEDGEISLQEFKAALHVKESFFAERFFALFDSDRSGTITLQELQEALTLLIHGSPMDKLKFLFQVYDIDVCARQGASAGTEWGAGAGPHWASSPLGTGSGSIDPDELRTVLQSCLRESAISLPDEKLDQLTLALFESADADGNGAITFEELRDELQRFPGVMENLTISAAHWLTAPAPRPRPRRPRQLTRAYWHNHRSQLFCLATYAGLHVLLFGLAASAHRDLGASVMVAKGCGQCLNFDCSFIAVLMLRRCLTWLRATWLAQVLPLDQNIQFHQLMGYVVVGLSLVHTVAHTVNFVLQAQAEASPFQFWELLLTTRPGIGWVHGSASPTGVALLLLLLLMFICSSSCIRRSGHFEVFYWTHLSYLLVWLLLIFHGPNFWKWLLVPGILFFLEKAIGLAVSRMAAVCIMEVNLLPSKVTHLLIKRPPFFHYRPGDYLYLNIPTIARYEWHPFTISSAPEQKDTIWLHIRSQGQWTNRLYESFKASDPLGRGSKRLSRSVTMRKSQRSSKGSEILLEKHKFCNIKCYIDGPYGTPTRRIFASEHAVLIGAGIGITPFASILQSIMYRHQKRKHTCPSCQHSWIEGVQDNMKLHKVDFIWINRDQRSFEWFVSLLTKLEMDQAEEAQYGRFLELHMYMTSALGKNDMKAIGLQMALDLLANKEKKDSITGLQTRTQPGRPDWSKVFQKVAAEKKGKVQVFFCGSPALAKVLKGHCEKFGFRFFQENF

[11] = A549 cell viability effects, profiling panel, calcein-AM fluorescence, 48 h, basal (AID 1162); details: higher = more signal; also: test concentration not given here
[12] = adipocyte viability effects, profiling panel, cell-based, 3T3-L1 adipocytes, calcein-AM fluorescence, 48 h, basal (AID 1163); details: 3T3-L1 adipocytes viability, higher = more signal; also: test concentration not given here
[13] = HepG2 cell viability effects, profiling panel, calcein-AM fluorescence, 48 h, basal (AID 1164); details: higher = more signal; also: test concentration not given here
[14] = MM1S cell viability effects, profiling panel, calcein-AM fluorescence, 48 h, basal (AID 1165); details: higher = more signal;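 also: viability of MM1S multiple myeloma cells under basal unstimulated conditions; test concentration not given here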
[15] = basal RPMI8226 viability, no added stimulus, profiling panel, cell-based, calcein-AM fluorescence, 48 h, PK04 Diversity Set (AID 1166); details: RPMI8226 myeloma viability, higher = more signal;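 also: cells grown under basal conditions without added stimulus; test concentration not given here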
[16] = basal HepG2 mitochondrial membrane potential changes, profiling panel, cell-based, JC-1 fluorescence, 24 h, 100 nL compound (AID 1167); details: higher = more signal; also: test concentration not given here
[17] = basal 3T3-L1 adipocyte mitochondrial potential changes, profiling panel, cell-based, JC-1 fluorescence, 3T3-L1 adipocytes, 24 h, 100 nL compound (AID 1168); details: JC-1 mitochondrial fluorescence, higher = more signal, called active from +8 up or from −8 down; also: test concentration not given here
[18] = basal RPMI8226 mitochondrial membrane potential changes, profiling panel, cell-based, JC-1 fluorescence, 24 h, 100 nL compound (AID 1169); details: RPMI8226 myeloma, JC-1 mitochondrial potential fluorescence, higher = more signal; also: test concentration not given here
[19] = basal MM1S mitochondrial membrane potential changes, profiling panel, cell-based, JC-1 fluorescence, 24 h, 100 nL compound (AID 1170); details: higher = more signal; also: test concentration not given here
[20] = A549 lung cancer cell viability effects, profiling panel, resazurin fluorescence, 24 h, PK04 Diversity Set (AID 1171); details: higher = more signal, called active from +8 up or from −8 down; also: test concentration not given here

With `[N-]=[N+]=NCc1ccccc1[C@H]1OC(c2ccc(OCCCO)cc2)=N[C@@]1(Cc1ccccc1N=[N+]=[N-])C(=O)N1CCOCC1` the z-score [1] was -0.476 (inactive), the composite z-score [2] was 0.181 and the z-score [3] was 28.3 (active). For the same compound, the z-score [4] was 22 (active), the z-score [5] was 2.5 (inactive) and the z-score [6] was 3.77 (inactive). For the same compound, the z-score [7] was -0.318, the z-score [8] was -5.55 (inactive) and the z-score [9] was -1.03 (inactive). The z-score [10] was -2.42, the z-score [11] was -0.612 and the z-score [12] was -0.182. The z-score [13] was -0.659, the z-score [14] was -2.69 and the z-score [15] was -3.44. For the same compound, the z-score [16] was -1.26, the z-score [17] was -0.866 (inactive) and the z-score [18] was -1.11. The z-score [19] was -2.14 and the z-score [20] was -0.772 (inactive).
In the case of `COc1ccc([Si](C)(C)[C@H]2[C@H](CC(=O)N3CCC[C@H]3CO)O[C@@]3(C(=O)N(C)c4c(Br)cc(C)cc43)[C@@H]2C)cc1`, the z-score [1] is reported as -0.437 (inactive), the composite z-score [2] is reported as 1 and the z-score [3] is reported as 2.11 (inactive). The z-score [4] was 0.179 (inactive), the z-score [5] was -0.192 (inactive) and the z-score [6] was 0.62 (inactive). For the same compound, the z-score [7] was 0.488, the z-score [8] was 0.951 (inactive) and the z-score [9] was 0.657 (inactive). It also gave a z-score [10] of 3.04, a z-score [11] of 0.709 and a z-score [12] of -0.333. The z-score [13] was -0.232, the z-score [14] was 0.0328 and the z-score [15] was -0.63. For the same compound, the z-score [16] was 0.604, the z-score [17] was 0.123 (inactive) and the z-score [18] was -0.126. For the same compound, the z-score [19] was -0.468 and the z-score [20] was 0.809 (inactive).
For `C=CCN1C(=O)[C@]2(O[C@H](CCO)[C@@H]([Si](C)(C)c3ccc(OC)cc3)[C@@H]2C)c2cc(N3C(=O)c4ccccc4Oc4ccccc43)ccc21`, the z-score [1] was -0.458 (inactive), the composite z-score [2] was 0.568 and the z-score [3] was 6.17 (inactive). For the same compound, the z-score [4] was 2.82 (inactive), the z-score [5] was -0.512 (inactive) and the z-score [6] was 2.95 (inactive). The z-score [7] was 0.695, the z-score [8] was 0.0876 (inactive) and the z-score [9] was 0.945 (inactive). The z-score [10] was -0.216, the z-score [11] was -3.65 and the z-score [12] was 0.139. It also gave a z-score [13] of -4.64, a z-score [14] of -2.73 and a z-score [15] of -4.35. The z-score [16] was -2.08, the z-score [17] was -0.599 (inactive) and the z-score [18] was -1.04. The z-score [19] was -2.15 and the z-score [20] was -5.48 (inactive).
In the case of `CO[C@H]1O[C@H](CO)[C@@H](OC(=O)Nc2cccc(F)c2)[C@H](OC(=O)Nc2ccc3c(c2)OCO3)[C@@H]1OC(=O)Nc1ccc2c(c1)OCO2`, the z-score [1] is reported as -0.727 (inactive), the composite z-score [2] is reported as 0.37 and the z-score [3] is reported as 12 (active). For the same compound, the z-score [4] was 2.05 (inactive), the z-score [5] was 1.16 (inactive) and the z-score [6] was 1.18 (inactive). For the same compound, the z-score [7] was 0.296, the z-score [8] was -3.87 (inactive) and the z-score [9] was -1.07 (inactive). It also gave a z-score [10] of -1.81, a z-score [11] of -1.33 and a z-score [12] of 0.726. It also gave a z-score [13] of -1.07, a z-score [14] of -1.49 and a z-score [15] of -1.74. For the same compound, the z-score [16] was -0.96, the z-score [17] was -0.672 (inactive) and the z-score [18] was -0.571. For the same compound, the z-score [19] was -0.964 and the z-score [20] was -1.47 (inactive).
In the case of `CCCCC(=C=CC[C@@H](O)c1ccc(OCCO)cc1)CCO`, the z-score [1] is reported as 0.565 (inactive), the composite z-score [2] is reported as 0.0129 and the z-score [3] is reported as 6.76 (inactive). The z-score [4] was 0.892 (inactive), the z-score [5] was 0.249 (inactive) and the z-score [6] was 0.503 (inactive). For the same compound, the z-score [7] was -0.481, the z-score [8] was 1.14 (inactive) and the z-score [9] was 0.699 (inactive). It also gave a z-score [10] of -0.192, a z-score [11] of 1.39 and a z-score [12] of -0.0802. For the same compound, the z-score [13] was 0.016, the z-score [14] was -0.64 and the z-score [15] was 0.796. The z-score [16] was 0.0677, the z-score [17] was -0.214 (inactive) and the z-score [18] was -0.0377. The z-score [19] was 1.03 and the z-score [20] was 1.46 (inactive).
For `C=CCNC(=O)[C@@H]1[C@H]2C(=O)O[C@H](c3ccccc3)[C@H](c3ccccc3)N2[C@H](c2ccc(OCCO)cc2)[C@@]12C(=O)Nc1ccc(C#CC3=CCCCC3)cc12`, the z-score [1] was -0.874 (inactive), the composite z-score [2] was -0.21 and the z-score [3] was 2.81 (inactive). The z-score [4] was 1.98 (inactive), the z-score [5] was -0.306 (inactive) and the z-score [6] was 1.87 (inactive). For the same compound, the z-score [7] was -0.474, the z-score [8] was 1.38 (inactive) and the z-score [9] was -0.894 (inactive). It also gave a z-score [10] of 1.56, a z-score [11] of -1.25 and a z-score [12] of 0.73. For the same compound, the z-score [13] was -1.18, the z-score [14] was -2.12 and the z-score [15] was -2.66. The z-score [16] was -1.11, the z-score [17] was -0.194 (inactive) and the z-score [18] was -1.19. For the same compound, the z-score [19] was -1.24 and the z-score [20] was -1.49 (inactive).
With `C=C(CCCC)/C(=C/C[C@@H](OC(C)=O)c1cccc(OCCO)c1)c1cc(C(=O)OC)ccc1OC` the z-score [1] was 0.198 (inactive), the composite z-score [2] was -0.0969 and the z-score [3] was 17.4 (active). For the same compound, the z-score [4] was 3.45 (inactive), the z-score [5] was 1.42 (inactive) and the z-score [6] was 1.02 (inactive). The z-score [7] was 0.0322, the z-score [8] was -2.13 (inactive) and the z-score [9] was -1.16 (inactive). The z-score [10] was -1.88, the z-score [11] was 0.771 and the z-score [12] was 0.204. It also gave a z-score [13] of 0.622, a z-score [14] of -2.41 and a z-score [15] of -1.98. The z-score [16] was 1.44, the z-score [17] was -0.288 (inactive) and the z-score [18] was 0.186. For the same compound, the z-score [19] was -0.679 and the z-score [20] was 1.25 (inactive).
In the case of `CN1C(=O)C2C(C1=O)C1C=C(CCCO)C2C(C2CC2)N1C` (stereo not given), the z-score [1] is reported as 0.667 (inactive), the composite z-score [2] is reported as -0.0683 and the z-score [3] is reported as -0.452 (inactive). The z-score [4] was -0.72 (inactive), the z-score [5] was 0.139 (inactive) and the z-score [6] was -1.17 (inactive). For the same compound, the z-score [7] was 1.82, the z-score [8] was -0.0367 (inactive) and the z-score [9] was -0.274 (inactive). It also gave a z-score [10] of 0.53, a z-score [11] of -0.0397 and a z-score [12] of -0.333. The z-score [13] was 0.019, the z-score [14] was 0.828 and the z-score [15] was 0.929. For the same compound, the z-score [16] was 1.18, the z-score [17] was 0.693 (inactive) and the z-score [18] was -0.786. The z-score [19] was -0.641 and the z-score [20] was -1.61 (inactive).
With `O=C1C2C=CC(C(O)C3CC=CCC3)N(Nc3ccc([N+](=O)[O-])cc3)C2C(=O)N1c1ccccc1` (stereo not given) the z-score [1] was -0.852 (inactive), the composite z-score [2] was 0.908 and the z-score [3] was 24.8 (active). The z-score [4] was 5.02 (inactive), the z-score [5] was 4 (inactive) and the z-score [6] was 1.2 (inactive). The z-score [7] was -0.837, the z-score [8] was -1.03 (inactive) and the z-score [9] was -3.02 (inactive). The z-score [10] was -3.26, the z-score [11] was -0.562 and the z-score [12] was 0.243. It also gave a z-score [13] of -1.55, a z-score [14] of 0.25 and a z-score [15] of -0.738. For the same compound, the z-score [16] was -1.02, the z-score [17] was -1.43 (inactive) and the z-score [18] was -0.374. The z-score [19] was 0.000383 and the z-score [20] was -0.383 (inactive).
